The test can be described thus: NCI Yeast Anticancer Drug Screen. Data for the mgt1 strain (AID 153). To be noted: S. cerevisiae mgt1 mutant growth inhibition, stronger effect = higher value. The procedure:
Growth inhibition of yeast strains with defined genetic alterations is measured as a screen for potential anti-cancer activity. Selected strains with alterations in DNA damage repair or cell cycle control were exposed to compounds and growth inhibition was measured relative to vehicle treated controls. The strain used in this assay is mgt1

This is part of a sample that, as a whole, favours compounds with a hit. Of some 79,000 tested, about 15% had one in any assay. Values without a mark were called inactive. Activity calls are given as the source filed them. Cut-off read from the data, not from the text of the source: active = growth inhibition above about 70%; inactive = the rest.

Eight compounds from PubChem BioAssay (NCI) can be followed below.

For the compound `CN(C)CCN1C(=O)c2cccc3cc([N+](=O)[O-])cc(c23)C1=O`, the growth inhibition is -11% (at 1.2 µM); -13% (at 3.7 µM); 4% (at 11.0 µM); 5% (at 33.0 µM); 68% (at 100.0 µM).
The matching figures for `CCOC(=O)[C@]1(Br)CC[C@@]1(Br)C(=O)OCC`: -23%, -23%, 23%, 96% (active) and 100% (active).
The corresponding values for `Clc1c(Cl)c(Cl)c2c(nnn2C2CCCO2)c1Cl` (stereo not given) are -24%, -9%, -5%, -1% and 75% (active).
Regarding `N#CC(=C1C=CC(=NO)C=C1)c1ccccc1`, the growth inhibition runs as follows: (at 1.2 µM) 1%; (at 3.7 µM) 24%; (at 11.0 µM) 99% (active); (at 33.0 µM) 99% (active); (at 100.0 µM) 99% (active).
Consider `Cc1ccc(I)cc1N=C=S`, for which the growth inhibition runs as follows: (at 1.2 µM) 31%; (at 3.7 µM) 44%; (at 11.0 µM) 53%; (at 33.0 µM) 96% (active); (at 100.0 µM) 99% (active).
The corresponding values for `COc1cccc(C(c2cc3c(cc2O)OCO3)N2CCOCC2)c1OC` (stereo not given) are -3%, -5%, 0%, -3% and 4%.
The matching figures for `S=C(S)NCC1CCC(CNC(=S)S)CC1` (stereo not given): -8%, 0%, 5%, 18% and 89% (active).
For the compound `Cc1ccc2c(ccc(/C=C/c3ccc(O)c4ncccc34)[n+]2C)c1`, the growth inhibition reads like this: (at 1.2 µM) 8%; (at 3.7 µM) 40%; (at 11.0 µM) 84% (active); (at 33.0 µM) 95% (active); (at 100.0 µM) 82% (active).
